Screening results as filed in PubChem.
Only some compounds are listed: those with a hit (about 2.8% of all), similar ones and a draw of the others.
LDHA inh – qHTS assay for inhibitors of human lactate dehydrogenase; L-lactate dehydrogenase A chain (Homo sapiens), P00338; purified LDHA, NADH/diaphorase-resazurin fluorescence; hits give low values; activity change, % (values are at about 110 or 230 µM); hit rate 0.15% among 480,000; in the data active = activity change below about -30%; inconclusive = mostly about -25% to -30%;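 also: plate controls were DMSO wells for no effect and wells without enzyme for full effect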
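Human LDH5 at 2 nM final in Tris HCl pH 7.4 with 0.06 mM NADH and 0.2 mM pyruvate, reacted 5 minutes at room temperature. Remaining NADH coupled via diaphorase/resazurin; resorufin fluorescence read at 0 and 20 minutes, normalized to enzyme-free and DMSO wells.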
Akt phos inh – HTS Assay for Inhibitors of Akt Phophorylation: Primary Screen; Neuro2A IGF-stimulated pAkt S473 HTRF, 20 min; hits give low values; activity change, % for hits at 50 µM; hit rate 0.32% among 360,000; AID 651550, 2012; in the data active = activity change below about -80%; inconclusive = mostly about -51% to -80%; also: % is scaled to controls: 0 for no effect and ±100 for the full control effect
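Neuro2A cells in DMEM with 0.5% FBS, overnight at 37 deg C, given compound at single 50 µM final, then IGF (6 nM final) for 20 min at 37 deg C. Lysed; phospho-Akt Ser473 by HTRF after 24 h, 665/615 ratio.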
D3 antag – qHTS of D3 Dopamine Receptor Antagonist: qHTS. D(3) dopamine receptor (Homo sapiens), P35462. D3R cells, DiscoveRx beta-arrestin luminescence, antagonist mode; hits give low values. max response, negative = inhibition, %. hit rate 2.5% among 360,000. AID 652054, 2013; in the data active = max response below about -50%; inconclusive = no clear call, values can overlap the other calls; also: % is scaled to controls: 0 for no effect and ±100 for the full control effect
Target sequence (P35462 whole entry, looked up): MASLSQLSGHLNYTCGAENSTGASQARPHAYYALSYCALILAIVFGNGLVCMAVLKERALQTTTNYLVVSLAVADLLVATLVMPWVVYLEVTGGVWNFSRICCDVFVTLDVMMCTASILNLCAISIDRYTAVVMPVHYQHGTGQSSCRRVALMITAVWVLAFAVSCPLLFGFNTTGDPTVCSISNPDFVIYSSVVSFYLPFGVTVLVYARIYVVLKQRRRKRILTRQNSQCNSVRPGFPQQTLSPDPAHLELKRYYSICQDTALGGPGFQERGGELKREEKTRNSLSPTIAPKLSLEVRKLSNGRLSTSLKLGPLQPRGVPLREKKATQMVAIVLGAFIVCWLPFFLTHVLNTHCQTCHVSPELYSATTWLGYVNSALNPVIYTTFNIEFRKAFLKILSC
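Cells plated overnight at 1500 cells/well, then exposed to library compounds with dopamine controls for 90 minutes at 37 degrees C. DiscoveRx reagent added for 30–60 minutes at room temperature; luminescence read, quantitative HTS format.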
PI4K2A block – qHTS for small molecular inhibitors of PI4K2A; AID 1346378, 2018; activity change, negative = inhibition, % at 76.9 µM; Phosphatidylinositol 4-kinase type 2-alpha (Homo sapiens), Q9BTU6; hit rate 0.13% among 420,000; purified PI4K2A, ADP-Glo luminescence, 1 h; hits give low values; in the data active = activity change below about -50%; inconclusive = mostly about -30% to -49%;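 also: -100% = wells without enzyme as full effect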
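ADP-Glo luminescence measured ADP generated by PI4K2A enzyme (4 ug/mL before mixing) with 1.2 mM PI substrate (pre-mix) and 300 microM ATP (pre-mix). Tris pH7.5 buffer with MgCl2, Triton X-100; 1 h reaction at ambient temperature.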
DRD3 agonist – qHTS of D3 Dopamine Receptor Agonist: qHTS; D(3) dopamine receptor (Homo sapiens), P35462; D3R DiscoveRx beta-arrestin cells, luminescence, 90 min; max activation, %; hit rate 0.58% among 410,000; in the data active = max activation above about 30%; also: 0% is about no effect
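Agonist-mode cell screen: cells plated at 1500/well and incubated overnight at 37 °C, then exposed to library compounds for 90 min at 37 °C. Detection reagent was added for 30–60 min at room temperature, and luminescence was read.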
RGS4 inh – Inhibitors of Regulator of G Protein Signaling (RGS) 4: qHTS | Transcreener GDP fluorescence polarization, RGS4-accelerated GTP hydrolysis | Potency, µM (doses to about 114 µM), inactives show top-dose activity change, negative = inhibition, most hits filed as inhibitors | hit rate 0.039% among 390,000 | AID 504845, 2011; active = well fitted inhibition curve with a large enough effect; inconclusive = small, poorly fitted or top-dose-only effect; inactive = no such curve, though single readings can be large or run the other way; also: potency is read from the fitted curve at half-maximal effect; % is scaled to controls: 0 for no effect and ±100 for the full control effect; nearly all actives have a fitted effect of over 75% in size
Target sequence (P49798 whole entry, looked up): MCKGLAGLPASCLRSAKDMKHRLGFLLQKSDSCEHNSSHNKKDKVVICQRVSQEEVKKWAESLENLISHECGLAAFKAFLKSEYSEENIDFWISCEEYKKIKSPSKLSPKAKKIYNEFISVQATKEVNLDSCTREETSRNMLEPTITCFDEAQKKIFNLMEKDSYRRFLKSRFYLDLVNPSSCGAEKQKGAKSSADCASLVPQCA
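MLSMR compounds (23 nl, pin-transferred) preincubated 10 min at room temperature with a 500nM (2x) first reagent, then RGS4 at 900nM (2x) plus Transcreener GDP mix added; fluorescence polarization (620/688 nm) read before and after 90 min at 30 °C.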
* hit, by the source's call; i = inactive; ? = inconclusive; . = no result given; ! = a repeat was not active; [ ] = remark or other dose.

SMILES	LDHA inh	Akt phos inh	D3 antag	PI4K2A block	DRD3 agonist	RGS4 inh
COc1ccc(OCC(O)CN2CCN(Cc3ccc4c(c3)OCO4)CC2)cc1 (configuration not stated)	-2	i	0	-3	-6	6%
COc1cccc(/C=N/NC(=O)NC23CC4CC(CC(C4)C2)C3)c1O	6	i	-62*	3	-16	0%
CN(C(=O)CSC1=Nc2ccccc2C2=NC(c3ccccc3)C(=O)N12)C1CCCCC1 (configuration not stated)	-9	i	-55*	19	-6	10%
CCN(CC)CCCNc1oc(-c2ccccc2[N+](=O)[O-])nc1C#N	4	i	-56*	5	6	3%
Cc1ccc2[nH]c3c(=O)n(CC(=O)Nc4ccccc4N4CCN(C)CC4)ncc3c2c1	-13	i	-55*	-3	-18	-12%[56.9 µM]
C/C(=N/O)C(C)N(O)C(C)/C(C)=N/O (configuration not stated)	-1	.	.	.	.	.
CC(C)CC1NC(=O)c2cc3ccccc3cc2-n2c1nc1ccc(F)cc1c2=O (configuration not stated)	3	i	-58*	-3	-7	.
Cc1cc(C(=O)OC(C)C(=O)NC(N)=O)c2ccccc2n1 (configuration not stated)	-32*	.	.	.	.	.
COc1ccc(C(=O)N2CCCC(N3CCN(c4ccccc4OC)CC3)C2)c(OC)n1 (configuration not stated)	-3	i	-19	3	-6	-10%
COP(=O)(OC)c1nc(-c2ccc([N+](=O)[O-])cc2)oc1NCc1ccc(C)cc1	10	.	.	.	.	.
COc1ccccc1-c1nc(C#N)c(NCc2ccc(Cl)cc2)o1	3	.	.	.	.	.
CC12CCC(C/C1=N/OC(=O)c1cccc([N+](=O)[O-])c1)C2(C)C (configuration not stated)	0	i	-17	7	-7	3%
Cc1cc(C(=O)NC(C)c2ccccc2Br)c(C)[nH]1 (configuration not stated)	-2	.	.	.	.	.
COc1ccccc1-c1noc(CCC(=O)Nc2cc(C(F)(F)F)ccc2Cl)n1	-6	i	-10	-1	30*	-1%
O=C(c1cc2ccccc2o1)N1CCN(Cc2ccc3c(c2)OCO3)CC1	-5	i	-104*	2	-20	27%
CN(C)CCn1c(NC(=O)c2ccc(Cl)cc2)nc2ccccc21	-1	i	-57*	-5	-24	-10%
O=C(CNCC1CCCO1)Nc1ccccc1N1CCCCCC1 (configuration not stated)	-16	i	-62*	0	0	7%[56.9 µM]
O=C(NCCCCc1ccccc1)C1CC(c2ccc(C(F)(F)F)cc2)=NO1 (configuration not stated)	-3	i	53	-1	58*	-3%
Cc1ccc(C(=O)NC(=S)Nc2cccc(NC(=O)c3ccccc3)c2)cc1[N+](=O)[O-]	0	i	-68*	2	-8	-21%
Cn1c(=O)[nH]c2c(nc(-c3ccccc3)n2CCc2ccccc2)c1=O	2	.	.	.	.	.
Cc1sc2nc(SCc3ccc(C(=O)O)cc3)n(Cc3ccco3)c(=O)c2c1C	-6	i	146	-3	84*	-31%
O=C(CNC(=O)c1ccc(Cl)cc1)NC1CCCCC1	0	i	-59*	-7	-19	-16%
COc1ccc(/C=N/NC(=O)c2cccc(OC(F)(F)C(F)F)c2)c(OC)c1OC	-1	i	3	5	-8	-17%
O=C(CSc1nnc(-c2cccnc2)n1C1CC1)c1cc2cc(Cl)ccc2o1	1	.	.	.	.	.
Fc1ccc(NC(=S)NNc2ncc(C(F)(F)F)cc2Cl)c(F)c1	-1	i	-75*	-3	5	-47%
SMILES	LDHA inh	Akt phos inh	D3 antag	PI4K2A block	DRD3 agonist	RGS4 inh
CC(NC(=O)C1CCOCC1)c1ccc(Cl)s1 (configuration not stated)	-3	.	.	.	.	.
COc1ccc(C)cc1NC(=O)C1CCN(S(=O)(=O)c2c(C)noc2C)CC1	-2	i	3	-2	40*	3%
COc1ccc(CN(C)C(c2ccccc2)c2nnnn2-c2ccccc2C)c(OC)c1C (configuration not stated)	-4	i	0	-7	-12	0%
COc1ccc(S(=O)(=O)Nc2cccc3cccnc23)cc1	9	.	.	.	.	-10%
O=C(CN1CCCCC1c1nc2ccccc2s1)NC(=O)Nc1ccc2c(c1)OCCO2 (configuration not stated)	8	.	.	.	.	.
c1coc(CNCc2cccc3ccccc23)c1	4	.	.	.	.	.
CCCOc1ccccc1-n1sc2c(c1=S)-c1cc(OC)cc3c1N(C(=O)C3=O)C2(C)C	-1	i	-57*	8	-12	-51%
Cc1[nH]n2c(=O)c3c(nc2c1-c1cccc2ccccc12)CCC3	0	-114%*	37	0	-3	-18%
CCCc1ccc(S(=O)(=O)Nc2cc(C(=O)N(C)CC(=O)NC)ccc2N2CCNCC2)cc1	1	.	.	.	.	.
CCC(C(=O)NCCCN(CC)Cc1ccccc1)n1nc(C)c2sc3ccccc3c2c1=O (configuration not stated)	-8	i	-84*	-6	-7	0%
COc1ccc(-c2ocnc2C(=O)Nc2ccc(C(C)C)cc2)cc1OC	-1	.	.	.	.	.
CC(C)COc1ccc(C(=O)N2CCC(c3nc4ccccc4o3)CC2)cc1	5	.	.	.	.	.
O=S(=O)(Nc1nc2ccccc2[nH]1)c1ccccc1	-7	i	-55*	2	0	13%
Cc1nnc(Nc2ccc3c(c2)OCO3)c2ccccc12	-1	i	-63*	7	-8	-43%
Cc1nc(CN2CCN(CCOc3ccc(Cl)cc3)CC2)no1	-32*	.	.	.	.	.
CCc1cccc(NC(=O)c2cnc(N3CCCCC3)c3ccccc23)c1	-4	.	.	.	.	.
CCOc1ccc(NC(=O)CNC(=O)c2ccc(OC)cc2)cc1	-4	i	5	9	0	1%
CCOCCCNC(=O)c1ccc(C2SCC(=O)N2Cc2ccccc2)cc1 (configuration not stated)	-3	i	19	-5	-1	-22%
CCNc1nc(N)nc(Oc2ccc(C(=O)OC)cc2)n1	-1	-95%*	-10	-3	7	7%
CCCCNC(=O)Cc1coc2ccc3ccccc3c12	0	-110%*	10	0	0	-2%
Cc1c(Cl)c(-c2n[nH]c(=S)n2-c2ccc(F)cc2)nn1C	-8	i	-66*	-4	-4	16%
CCCN1CCC(C(=O)NC(c2ccc(F)cc2)c2ncccc2C)CC1 (configuration not stated)	-5	i	-57*	1	-10	.
Oc1c(C(Nc2cccnc2)c2ccccc2F)ccc2cccnc12 (configuration not stated)	4	.	.	.	.	.
Cc1ccc(CCNC(=O)C2CC(c3cc(C(F)(F)F)cc(C(F)(F)F)c3)=NO2)cc1 (configuration not stated)	0	i	19	-1	-2	9%
